Laboratory results published in the supplement of paper PMC11732987, “Enantioselective OTUD7B fragment discovery through chemoproteomics screening and high-throughput optimisation” (Communications Chemistry, 2025).

Legend:
Assay in all cases: log2 ratio of Biotin-Ahx-Ub-VS probe labelling (fragment/DMSO); higher = less target engagement (more negative = stronger competition), active = hit call of the paper (q ≤ 0.05, log2 ratio ≤ -1)
Conditions in all cases: compound concentration: 200 uM; treatment time: 3 h
USP19 = target: T1, USP19 (UniProt O94966)
T1 sequence (whole entry): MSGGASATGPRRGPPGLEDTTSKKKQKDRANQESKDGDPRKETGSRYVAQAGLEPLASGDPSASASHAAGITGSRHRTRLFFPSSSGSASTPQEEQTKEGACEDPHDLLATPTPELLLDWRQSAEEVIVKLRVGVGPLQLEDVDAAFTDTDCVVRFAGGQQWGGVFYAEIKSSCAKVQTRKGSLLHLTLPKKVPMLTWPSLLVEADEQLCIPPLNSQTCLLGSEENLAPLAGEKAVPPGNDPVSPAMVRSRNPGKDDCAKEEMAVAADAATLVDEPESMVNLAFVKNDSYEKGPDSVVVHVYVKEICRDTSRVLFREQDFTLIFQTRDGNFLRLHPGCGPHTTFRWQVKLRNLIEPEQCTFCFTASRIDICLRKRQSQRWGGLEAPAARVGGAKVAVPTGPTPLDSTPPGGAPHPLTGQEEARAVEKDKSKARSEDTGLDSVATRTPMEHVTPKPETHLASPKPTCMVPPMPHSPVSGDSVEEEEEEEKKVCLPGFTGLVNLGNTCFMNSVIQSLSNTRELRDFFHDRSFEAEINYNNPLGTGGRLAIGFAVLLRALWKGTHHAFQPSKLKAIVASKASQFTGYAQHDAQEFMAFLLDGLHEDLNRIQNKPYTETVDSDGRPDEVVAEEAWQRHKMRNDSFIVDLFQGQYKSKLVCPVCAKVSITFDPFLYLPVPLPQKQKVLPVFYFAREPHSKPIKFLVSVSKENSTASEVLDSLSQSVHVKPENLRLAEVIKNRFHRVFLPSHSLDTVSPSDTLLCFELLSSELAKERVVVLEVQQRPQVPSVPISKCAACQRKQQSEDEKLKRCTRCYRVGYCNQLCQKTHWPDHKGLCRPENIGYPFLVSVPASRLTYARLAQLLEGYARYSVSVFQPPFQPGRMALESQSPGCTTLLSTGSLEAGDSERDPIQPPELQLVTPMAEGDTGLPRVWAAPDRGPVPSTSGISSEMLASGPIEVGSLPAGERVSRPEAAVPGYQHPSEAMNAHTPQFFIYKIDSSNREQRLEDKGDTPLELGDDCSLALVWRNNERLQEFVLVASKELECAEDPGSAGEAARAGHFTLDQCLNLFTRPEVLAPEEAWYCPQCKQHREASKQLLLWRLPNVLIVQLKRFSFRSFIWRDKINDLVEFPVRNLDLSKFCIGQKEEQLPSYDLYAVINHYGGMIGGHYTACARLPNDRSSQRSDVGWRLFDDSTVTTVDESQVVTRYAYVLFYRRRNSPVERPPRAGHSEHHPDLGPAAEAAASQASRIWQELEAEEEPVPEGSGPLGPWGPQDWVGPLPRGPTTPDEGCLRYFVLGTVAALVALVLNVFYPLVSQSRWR
Method in brief: (§1)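 Labelled DUBs from HEK293T lysate were NeutrAvidin-enriched, digested with LysC and trypsin, and run by diaPASEF LC-MS/MS. Before that, each 495 µg sample in Tris/CHAPS/IGEPAL buffer with protease inhibitors was treated in triplicate with fragment at 200 µM or vehicle for 3 h, then with Biotin-Ahx-Ub-VS at 0.5 µM final for 1 h. Values are average log2 ratios of fragment over vehicle by unpaired t-test, based on global-median-normalised Spectronaut label-free quantities from proteins with ≥2 unique peptides.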

USP22 = target: T2, USP22 (UniProt Q9UPT9)
T2 sequence (whole entry): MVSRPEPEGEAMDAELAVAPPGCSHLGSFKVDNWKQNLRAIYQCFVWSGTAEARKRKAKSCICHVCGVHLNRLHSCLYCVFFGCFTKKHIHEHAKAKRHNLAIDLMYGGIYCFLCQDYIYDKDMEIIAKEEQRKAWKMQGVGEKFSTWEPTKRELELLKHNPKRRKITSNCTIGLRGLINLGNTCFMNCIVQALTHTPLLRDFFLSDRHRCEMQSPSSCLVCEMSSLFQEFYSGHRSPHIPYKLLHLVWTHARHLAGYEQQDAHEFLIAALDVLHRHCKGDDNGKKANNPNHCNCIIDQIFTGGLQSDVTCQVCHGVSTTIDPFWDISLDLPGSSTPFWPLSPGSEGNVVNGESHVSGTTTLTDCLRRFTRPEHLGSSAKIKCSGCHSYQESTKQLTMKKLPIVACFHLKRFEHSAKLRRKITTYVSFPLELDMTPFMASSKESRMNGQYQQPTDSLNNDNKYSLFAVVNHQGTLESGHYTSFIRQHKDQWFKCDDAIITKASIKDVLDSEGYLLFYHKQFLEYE
Method in brief: as §1

USP24 = USP24 (UniProt Q9UPU5)
Chain of USP24 (Q9UPU5 whole entry): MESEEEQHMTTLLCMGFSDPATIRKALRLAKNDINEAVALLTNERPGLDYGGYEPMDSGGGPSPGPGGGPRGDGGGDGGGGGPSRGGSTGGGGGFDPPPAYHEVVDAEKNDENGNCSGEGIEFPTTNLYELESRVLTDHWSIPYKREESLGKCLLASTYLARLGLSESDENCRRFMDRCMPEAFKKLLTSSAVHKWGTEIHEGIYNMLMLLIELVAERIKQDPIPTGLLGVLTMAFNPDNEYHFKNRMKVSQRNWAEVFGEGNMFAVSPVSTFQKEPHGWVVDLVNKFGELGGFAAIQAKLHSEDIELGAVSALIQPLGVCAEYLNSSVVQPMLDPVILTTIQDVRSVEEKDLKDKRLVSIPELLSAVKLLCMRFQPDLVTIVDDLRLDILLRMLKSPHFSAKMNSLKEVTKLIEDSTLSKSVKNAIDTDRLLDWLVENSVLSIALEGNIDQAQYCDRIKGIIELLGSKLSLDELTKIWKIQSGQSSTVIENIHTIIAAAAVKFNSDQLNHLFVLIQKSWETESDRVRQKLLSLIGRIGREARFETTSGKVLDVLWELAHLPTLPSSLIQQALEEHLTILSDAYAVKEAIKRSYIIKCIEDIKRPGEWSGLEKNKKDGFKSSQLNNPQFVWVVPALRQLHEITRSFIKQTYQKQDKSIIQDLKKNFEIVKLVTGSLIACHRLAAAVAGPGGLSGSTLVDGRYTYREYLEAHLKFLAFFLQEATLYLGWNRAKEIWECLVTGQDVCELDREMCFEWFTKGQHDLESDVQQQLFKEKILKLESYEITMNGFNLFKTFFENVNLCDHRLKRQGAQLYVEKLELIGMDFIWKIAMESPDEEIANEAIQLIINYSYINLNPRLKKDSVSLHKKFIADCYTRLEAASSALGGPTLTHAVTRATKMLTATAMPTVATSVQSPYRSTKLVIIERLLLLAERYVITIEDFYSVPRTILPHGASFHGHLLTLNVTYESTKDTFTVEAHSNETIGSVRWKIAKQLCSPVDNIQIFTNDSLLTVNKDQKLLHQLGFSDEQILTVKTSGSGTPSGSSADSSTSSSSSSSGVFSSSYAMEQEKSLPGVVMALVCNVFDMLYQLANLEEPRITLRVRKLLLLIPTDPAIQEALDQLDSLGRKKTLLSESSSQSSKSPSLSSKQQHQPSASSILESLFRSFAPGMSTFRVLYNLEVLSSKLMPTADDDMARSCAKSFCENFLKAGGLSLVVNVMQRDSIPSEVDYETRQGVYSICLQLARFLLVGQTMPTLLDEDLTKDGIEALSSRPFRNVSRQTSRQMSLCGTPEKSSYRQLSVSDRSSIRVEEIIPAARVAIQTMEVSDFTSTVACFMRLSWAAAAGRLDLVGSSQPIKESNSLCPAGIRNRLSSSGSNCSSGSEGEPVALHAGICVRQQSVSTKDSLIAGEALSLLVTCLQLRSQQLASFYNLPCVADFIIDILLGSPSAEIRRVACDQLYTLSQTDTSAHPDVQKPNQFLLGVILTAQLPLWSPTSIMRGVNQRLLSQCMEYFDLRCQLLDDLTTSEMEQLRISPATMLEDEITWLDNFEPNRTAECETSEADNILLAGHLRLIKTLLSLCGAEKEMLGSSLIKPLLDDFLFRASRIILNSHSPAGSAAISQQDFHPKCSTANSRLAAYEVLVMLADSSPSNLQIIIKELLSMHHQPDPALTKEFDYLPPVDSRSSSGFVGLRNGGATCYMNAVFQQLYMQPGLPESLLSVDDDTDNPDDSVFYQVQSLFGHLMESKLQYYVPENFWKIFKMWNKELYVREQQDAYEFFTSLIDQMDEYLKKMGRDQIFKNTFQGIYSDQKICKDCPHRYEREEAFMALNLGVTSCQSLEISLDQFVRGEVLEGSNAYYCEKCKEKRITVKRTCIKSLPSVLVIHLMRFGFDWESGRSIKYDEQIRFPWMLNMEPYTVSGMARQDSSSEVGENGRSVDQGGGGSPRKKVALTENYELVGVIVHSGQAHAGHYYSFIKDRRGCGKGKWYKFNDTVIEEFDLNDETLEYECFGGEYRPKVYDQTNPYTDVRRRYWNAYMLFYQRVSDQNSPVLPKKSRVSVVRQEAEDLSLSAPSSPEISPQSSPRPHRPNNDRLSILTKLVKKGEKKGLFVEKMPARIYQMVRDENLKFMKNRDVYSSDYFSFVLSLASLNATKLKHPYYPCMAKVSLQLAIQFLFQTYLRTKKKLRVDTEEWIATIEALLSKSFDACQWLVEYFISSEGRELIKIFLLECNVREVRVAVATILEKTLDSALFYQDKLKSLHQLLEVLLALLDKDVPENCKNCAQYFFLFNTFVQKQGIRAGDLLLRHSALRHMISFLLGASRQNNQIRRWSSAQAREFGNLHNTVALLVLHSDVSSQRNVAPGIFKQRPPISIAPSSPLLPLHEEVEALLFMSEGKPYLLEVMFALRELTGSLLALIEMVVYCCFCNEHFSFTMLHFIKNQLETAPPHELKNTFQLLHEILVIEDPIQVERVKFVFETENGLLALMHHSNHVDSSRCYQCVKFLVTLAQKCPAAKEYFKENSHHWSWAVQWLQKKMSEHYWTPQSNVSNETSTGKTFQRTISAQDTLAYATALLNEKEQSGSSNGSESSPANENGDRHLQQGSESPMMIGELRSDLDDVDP
Method in brief: as §1

USP25 = target: T3, USP25 (UniProt Q9UHP3)
T3 sequence (whole entry): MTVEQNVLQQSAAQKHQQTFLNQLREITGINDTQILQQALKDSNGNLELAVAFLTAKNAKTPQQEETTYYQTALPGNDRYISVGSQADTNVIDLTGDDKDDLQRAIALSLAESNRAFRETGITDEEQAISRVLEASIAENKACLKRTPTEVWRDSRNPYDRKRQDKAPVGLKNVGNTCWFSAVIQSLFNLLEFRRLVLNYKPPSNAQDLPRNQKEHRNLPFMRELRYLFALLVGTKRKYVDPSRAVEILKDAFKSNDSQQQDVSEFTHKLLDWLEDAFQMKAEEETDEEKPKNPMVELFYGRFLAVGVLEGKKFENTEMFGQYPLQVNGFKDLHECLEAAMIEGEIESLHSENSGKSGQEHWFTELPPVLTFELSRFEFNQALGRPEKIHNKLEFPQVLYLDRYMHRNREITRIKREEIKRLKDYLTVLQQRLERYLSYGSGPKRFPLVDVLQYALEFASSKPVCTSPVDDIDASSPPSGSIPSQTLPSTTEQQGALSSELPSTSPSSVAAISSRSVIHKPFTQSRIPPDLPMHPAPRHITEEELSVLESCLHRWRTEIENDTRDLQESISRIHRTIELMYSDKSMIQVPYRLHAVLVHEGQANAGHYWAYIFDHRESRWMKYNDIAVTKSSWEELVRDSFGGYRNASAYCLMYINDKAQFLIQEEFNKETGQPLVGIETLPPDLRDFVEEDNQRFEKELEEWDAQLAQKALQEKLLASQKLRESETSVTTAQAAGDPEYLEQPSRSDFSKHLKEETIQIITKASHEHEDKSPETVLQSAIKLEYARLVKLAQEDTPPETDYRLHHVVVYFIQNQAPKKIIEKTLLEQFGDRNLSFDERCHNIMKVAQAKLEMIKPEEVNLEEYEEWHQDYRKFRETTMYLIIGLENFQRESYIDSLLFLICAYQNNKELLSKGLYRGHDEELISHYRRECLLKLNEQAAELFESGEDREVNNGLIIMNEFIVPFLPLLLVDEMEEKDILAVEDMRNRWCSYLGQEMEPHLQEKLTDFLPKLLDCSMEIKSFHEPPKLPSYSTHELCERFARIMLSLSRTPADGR
Method in brief: as §1

USP28 = target: T4, USP28 (UniProt Q96RU2)
T4 sequence (whole entry): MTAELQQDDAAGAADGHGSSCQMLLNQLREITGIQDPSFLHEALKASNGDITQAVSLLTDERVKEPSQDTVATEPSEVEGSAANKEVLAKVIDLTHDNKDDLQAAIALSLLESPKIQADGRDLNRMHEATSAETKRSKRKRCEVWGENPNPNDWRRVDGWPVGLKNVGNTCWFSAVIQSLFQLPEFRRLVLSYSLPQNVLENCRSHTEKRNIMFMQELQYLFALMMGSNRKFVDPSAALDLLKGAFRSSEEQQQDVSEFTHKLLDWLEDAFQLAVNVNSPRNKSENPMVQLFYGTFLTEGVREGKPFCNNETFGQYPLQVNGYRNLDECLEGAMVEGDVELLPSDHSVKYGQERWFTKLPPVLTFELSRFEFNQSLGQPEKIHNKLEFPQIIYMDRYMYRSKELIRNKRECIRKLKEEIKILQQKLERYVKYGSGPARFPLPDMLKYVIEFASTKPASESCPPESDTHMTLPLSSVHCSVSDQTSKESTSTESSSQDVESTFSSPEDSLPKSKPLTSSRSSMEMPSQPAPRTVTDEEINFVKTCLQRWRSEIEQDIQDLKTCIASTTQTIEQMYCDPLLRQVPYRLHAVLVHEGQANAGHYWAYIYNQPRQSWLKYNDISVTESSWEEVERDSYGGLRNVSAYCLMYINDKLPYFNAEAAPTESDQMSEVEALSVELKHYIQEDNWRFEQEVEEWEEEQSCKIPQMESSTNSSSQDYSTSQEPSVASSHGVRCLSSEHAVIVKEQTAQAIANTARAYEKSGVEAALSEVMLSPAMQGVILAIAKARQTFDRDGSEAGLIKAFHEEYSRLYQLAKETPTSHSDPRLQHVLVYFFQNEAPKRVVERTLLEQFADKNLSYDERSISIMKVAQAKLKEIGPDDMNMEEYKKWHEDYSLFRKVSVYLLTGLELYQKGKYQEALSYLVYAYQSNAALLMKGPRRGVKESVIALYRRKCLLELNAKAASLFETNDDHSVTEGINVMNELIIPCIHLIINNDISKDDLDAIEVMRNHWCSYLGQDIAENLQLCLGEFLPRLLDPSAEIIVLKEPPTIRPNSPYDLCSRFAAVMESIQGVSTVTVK
Method in brief: as §1

Measured: log2 ratio of Biotin-Ahx-Ub-VS probe labelling

Cc1cc(Cl)ccc1NC(=O)CCl
inactive: USP19 -0.055 | USP22 -0.467 | USP24 -0.224 | USP25 -0.208 | USP28 -0.682
